MCF10A rerep – DNA re-replication induction in MCF 10a cells; MCF 10A DNA re-replication, Hoechst nuclear intensity, 48 h; Potency, µM (doses to about 46.1 µM), actives largely listed as activators; 350,000 compounds, 2.9% hits; AID 624296; further: nearly all actives have a fitted effect of over 50% in size
SW480 rerep – inducers of DNA re-replication in SW480 colon cancer cells | SW480 DNA re-replication, Hoechst DNA content imaging, 48 h | Potency, µM (highest dose often 46.1 µM), usual class: activators | 340,000 compounds, 1.8% hits | AID 624297; further: nearly all actives have a fitted effect of over 55% in size
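Per well, 250 cells were exposed to pinned compound for 48 hr. Nuclear DNA was visualised with Hoechst (40 min, 37 C) and total object intensity recorded by fluorescence scanning.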
HT1080-NT tox – kills 2HG-producing HT-1080-NT fibrosarcoma cells; HT-1080-NT fibrosarcoma viability, CellTiter-Glo ATP luminescence, 48 h; 360,000 compounds, 1.6% hits; AID 686970; Potency, µM (doses to about 46.1 µM), most hits filed as cytotoxic;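 further: NT is the 2HG producing partner of a matched IDH1 knockdown line; nearly all actives have a fitted effect of over 55% in size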
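750 cells/well, RPMI + 5% FBS; 2 h settle, compound pin-transfer, 48 h at 37 degrees C. CellTiter-Glo 10 min RT, luminescence. Normalized to DMSO and media-only wells.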
HT1080 IDH1KD tx – toxicity to HT-1080 IDH1 knockdown cells (counter line) | HT-1080 IDH1 knockdown viability, ATP luminescence, 48 h | AID 686971 | Potency, µM (highest dose often 46.1 µM), usual class: cytotoxic | 360,000 compounds, 2% hits
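After a 2 h attachment period, IDH1KD HT-1080 cells took pin-transferred compound for 48 h at 37 °C; ATP-based luminescence after 10 min room-temperature reagent incubation reported viability.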
KB-3-1 cytotox – KB-3-1 parental cell cytotoxicity; KB-3-1 viability, CellTiter-Glo ATP luminescence, 72 h; Potency, µM (top dose mostly 46.1 µM), hits mostly cytotoxic; 400,000 compounds, 1.4% hits; further: nearly all actives have a fitted effect of over 60% in size
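Luminescent ATP read-out (CellTiter-Glo) measures survival of drug-naive KB-3-1 cells after 72 h compound exposure at 37 °C. Titration series was screened from lowest to highest concentration, with DMSO vehicle plates as background controls.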
KB-V1 cytotox – kills drug-selected multidrug resistant KB-V1 cells; Potency, µM (titrated, usually from 46.1 µM), hits mostly cytotoxic; 400,000 compounds, 3.4% hits; KB-V1 MDR cells viability, CellTiter-Glo, 72 h; further: nearly all actives have a fitted effect of over 60% in size
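Compound-treated KB-V1 multidrug-resistant cells, 72 h, 37 degrees C; viability by CellTiter-Glo. Fitted qHTS curves give the values.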
Of the large screens only hits and unclear results are named; the others gave an inactive call. Hits are enriched below; roughly 7.9% of the tested compounds scored in any of these assays. The call rests on the fitted dose curve; in most records, active means well fitted curve in the direction sought with a large enough effect; inconclusive means small, poorly fitted or top-dose-only effect, or another doubt; inactive means no such curve, though single readings can be large; an effect the other way counts as inactive or inconclusive.

O=C(Nc1nc2ccccc2n1Cc1ccccc1)c1ccc(COc2ccccc2[N+](=O)[O-])o1	MCF10A rerep inconclusive, SW480 rerep inconclusive, KB-V1 cytotox inconclusive
CCc1nn(CCCC(=O)NCc2cc(Br)ccc2OC)c(=O)c2cc3occc3n12	KB-V1 cytotox inconclusive
C=CCc1c(C)nc(SC)nc1Nc1ccc(C(=O)O)cc1	MCF10A rerep inconclusive, HT1080 IDH1KD tx inconclusive, KB-3-1 cytotox inconclusive, KB-V1 cytotox 20.6µM
CCCCCc1ccc(-c2ccc(OC)cc2)nc1	none
CC(C)(CNC(=O)c1ccc([N+](=O)[O-])c(Cl)c1)CNC(=O)c1ccc([N+](=O)[O-])c(Cl)c1	MCF10A rerep inconclusive, SW480 rerep inconclusive, HT1080-NT tox 21µM, HT1080 IDH1KD tx inconclusive, KB-3-1 cytotox inconclusive, KB-V1 cytotox inconclusive
Cc1ccc(NC(=O)C2CC(=O)N(C(C)c3ccccc3)C2)cc1 (centres undefined)	KB-V1 cytotox 18µM
NCCOc1ccc(C2CCCCC2)cc1	SW480 rerep inconclusive, HT1080 IDH1KD tx inconclusive
CCCn1nc(C(=O)NCC2COc3ccccc3O2)c2ccccc2c1=O (centres undefined)	KB-V1 cytotox 7.3µM
COc1ccc(NC(=O)CSc2ccc(-c3sc(C)nc3C)nn2)cc1	KB-V1 cytotox inconclusive
COc1ccc(CC(=O)NCc2ccccc2)cc1	MCF10A rerep 7.3µM, SW480 rerep inconclusive, HT1080-NT tox inconclusive, HT1080 IDH1KD tx 8.2µM, KB-3-1 cytotox inconclusive
O=C(CSc1nnc(-c2ccc(O)cc2)n1Cc1ccco1)c1cccs1	none
CCn1nc(NC(=O)c2ccncc2)c2cc3cc(C)ccc3nc21	MCF10A rerep 8.2µM, SW480 rerep inconclusive
OCCN1CCN(CC(O)COc2ccc(C34CC5CC(CC(C5)C3)C4)cc2)CC1 (centres undefined)	MCF10A rerep 12µM, SW480 rerep inconclusive, HT1080-NT tox 18µM, HT1080 IDH1KD tx 23µM, KB-3-1 cytotox inconclusive
O=c1[nH]c(CCl)nc2cc(-c3ccc(F)cc3)sc12	MCF10A rerep inconclusive, SW480 rerep inconclusive, HT1080-NT tox 15µM, HT1080 IDH1KD tx 7.3µM, KB-3-1 cytotox inconclusive, KB-V1 cytotox inconclusive
COc1cccc(NC(=O)N(CCCN2CCOCC2)C(C)c2cc3cccc(OC)c3o2)c1 (centres undefined)	none
COc1cccc(Cn2c(=O)c3[nH]cnc3n(-c3ccccc3C)c2=O)c1	none
Cc1cc(C(=O)N/N=C/c2cccc([N+](=O)[O-])c2)c(C)n1-c1ccccc1	none
COc1ccc(/C=C/C(=O)c2ccc(Cl)s2)cc1O	MCF10A rerep inconclusive, SW480 rerep inconclusive, KB-3-1 cytotox inconclusive, KB-V1 cytotox inconclusive
C#CC(=O)N(c1cccc(OC)c1)C(C(=O)NC1CCCC1)c1cccs1 (centres undefined)	HT1080-NT tox 0.25µM, HT1080 IDH1KD tx 40µM
O=c1c(Cl)c(Cl)cnn1Cc1ccccc1Cl	MCF10A rerep 5.8µM, SW480 rerep inconclusive, HT1080-NT tox inconclusive, HT1080 IDH1KD tx 18µM, KB-3-1 cytotox inconclusive
O=C(O)CCC(=O)OCCN(Cc1ccc(Oc2ccc([N+](=O)[O-])cc2)cc1)C(=O)C(Cl)Cl	KB-V1 cytotox 23µM
O=C(Cc1c(F)c(F)c(F)c(F)c1F)Nc1nc(-c2ccccc2)cs1	MCF10A rerep 18µM, HT1080-NT tox inconclusive, HT1080 IDH1KD tx 16µM, KB-3-1 cytotox inconclusive, KB-V1 cytotox inconclusive
CCOC(=O)c1ccc(NC(=O)c2nc(S(=O)(=O)Cc3ccccc3)ncc2Cl)cc1	MCF10A rerep 2.9µM, HT1080-NT tox 5.8µM, HT1080 IDH1KD tx 2.9µM, KB-3-1 cytotox 21µM, KB-V1 cytotox inconclusive
CS(=O)(=O)c1cc([N+](=O)[O-])c(Sc2nc3ccccc3[nH]2)c([N+](=O)[O-])c1	MCF10A rerep inconclusive, HT1080-NT tox 11µM, HT1080 IDH1KD tx 10µM
Cc1ccc(OCc2nc3c4c(ncn3n2)-c2ccccc2CC42CCCC2)cc1	KB-V1 cytotox inconclusive
CCN(CC)CCCN1C(=O)C(O)=C(C(=O)c2cc3cccc(OC)c3o2)C1c1ccncc1 (centres undefined)	MCF10A rerep inconclusive
COc1cccc(-c2nnc(NC(=O)c3ccc(Cl)s3)o2)c1	MCF10A rerep 6.51µM, KB-3-1 cytotox inconclusive
CCc1nn(C(C)C(=O)N2CCc3ccccc3C2)c(=O)c2cc3occc3n12 (centres undefined)	SW480 rerep inconclusive, KB-3-1 cytotox inconclusive, KB-V1 cytotox inconclusive
COc1ccc(S(=O)(=O)C(C#N)c2nc3ccccc3nc2N2CCCC(C)C2)cc1 (centres undefined)	MCF10A rerep 12µM
COc1cc(-c2cc(C(=O)Nc3ccccc3N3CCOCC3)c3ccccc3n2)cc(OC)c1OC	MCF10A rerep inconclusive, KB-V1 cytotox 9.2µM
Cc1[nH]c2ccccc2c1C=NNC(=O)c1cc(-c2cccnc2)nc2ccccc12	MCF10A rerep inconclusive
Cc1ccc(C)c(S(=O)(=O)NC2CCSC2=O)c1 (centres undefined)	SW480 rerep inconclusive
CC(=O)Nc1ccc(S(=O)(=O)N2CC3(C)CC2CC(C)(C)C3)cc1 (centres undefined)	none
COc1cc(C(=O)NCc2cc(C)nc3ccccc23)cc(OC)c1OC	none
CC(C(=O)NCC1CCCO1)N(C(=O)c1snc(C(N)=O)c1N)c1cccc(F)c1 (centres undefined)	KB-V1 cytotox 12µM
O=C(CCNC(=O)c1ccco1)Nc1ccccc1	none
COc1ccc2cc1Oc1ccc(cc1)CC1c3c(cc(OC)c4c3Oc3cc5c(cc3O4)CCNC5C2)CCN1C (centres undefined)	MCF10A rerep inconclusive, HT1080-NT tox inconclusive, HT1080 IDH1KD tx 18µM, KB-3-1 cytotox 16µM, KB-V1 cytotox inconclusive
COc1ccc(S(=O)(=O)N(C)CC(=O)Nc2ccccc2C(F)(F)F)cc1	none
CC(C)COC(=O)C1C(=O)CC(C)(O)C(C(=O)OCC(C)C)C1c1cccnc1 (centres undefined)	KB-V1 cytotox 16µM
Cc1[nH]c(=S)c(C#N)c2c1CCCC2	none
NC(=O)C1CCN(C(=O)c2cc(-c3ccc(Cl)s3)nc3ccccc23)CC1	MCF10A rerep inconclusive, SW480 rerep 18µM
N#CCSc1nc2c(c(C3CC=CCC3)c1C#N)CCC2 (centres undefined)	MCF10A rerep 21µM
O=C(CSc1ncnc2c1cnn2-c1ccccc1)Nc1ccc2c(c1)OCO2	MCF10A rerep 15µM
Cc1ccccc1C(=O)N1CCC(c2nc3ccccc3s2)CC1	KB-V1 cytotox inconclusive (no result: MCF10A rerep, SW480 rerep, HT1080-NT tox, HT1080 IDH1KD tx)
COc1ccc(-c2cc(C)nc(SCC(=O)c3cccc([N+](=O)[O-])c3)n2)cc1	MCF10A rerep inconclusive
CCN(CCNC(=O)C1CCN(Cc2nc(-c3ccc(Cl)cc3)oc2C)CC1)c1ccccc1	MCF10A rerep inconclusive, SW480 rerep inconclusive, HT1080-NT tox inconclusive, HT1080 IDH1KD tx inconclusive, KB-V1 cytotox 7.3µM
O=C(CN1CCCN(S(=O)(=O)c2ccc(Br)s2)CC1)Nc1ccc(Cl)cc1	MCF10A rerep inconclusive, SW480 rerep inconclusive, HT1080-NT tox inconclusive, HT1080 IDH1KD tx 18µM, KB-3-1 cytotox inconclusive
COc1c(C)cc(C(=O)C2CCCN(C(=O)C3=C(C)OCCO3)C2)cc1C (centres undefined)	KB-V1 cytotox 20.6µM
COc1ccc(C(=O)CSc2ccc(-c3ccccc3)nn2)cc1	none
